Laboratory results published in the supplement of paper PMC12669032.

Each compound was assayed on Roseburia intestinalis (assay: growth AUC relative to DMSO control (median of replicates) (fraction); higher = more growth (less inhibition), active = hit call of the paper). Details: 20 µM; 24 h;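 active = AUC reduced over 20% with Padj below 0.05 in at least 2 of 3 replicates; inactive = otherwise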.
Procedure, shortened: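 Three biological replicates, each grown on a separate day, were combined as a median for every value. In each, a gut bacterial monoculture in mGAM started at OD600 0.05 and grew anaerobically at 37 °C with 20 µM compound (1% DMSO), with OD600 read hourly over 24 h. Area under the growth curve was normalised against the plate median of solvent-only wells, or against row and column medians on the industrial chemical plate, after the minimum OD was set to 0.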

Growth AUC, inactive:
CC(C)c1cccc2c(=O)c3ccccc3sc12 1.02
N#Cc1ccc(CC(=NNC(=O)Nc2ccc(OC(F)(F)F)cc2)c2cccc(C(F)(F)F)c2)cc1 (mixture of isomers) 0.954
O=[N+]([O-])c1ccc(O)cc1 1.14
Cc1nn(C)c(Oc2ccccc2)c1/C=N/OCc1ccc(C(=O)OC(C)(C)C)cc1 0.924
CCOC(=O)C(C)N(C(=O)c1ccccc1)c1ccc(Cl)c(Cl)c1 (centres undefined) 0.958
CCCC(C)(C)C(=O)Nc1ccc(Cl)cc1 0.945
O=C(O)COc1cc(N2C(=O)C3=C(CCCC3)C2=O)c(F)cc1Cl 0.987
CCOC(=O)C(C)Oc1ccc(Oc2cnc3cc(Cl)ccc3n2)cc1 (centres undefined) 1.02
CCOC(=O)/C(Cl)=C/c1cc(N2C(=O)C3=C(CCCC3)C2=O)ccc1Cl 0.981
[O-][n+]1nc(-n2ccnc2)nc2ccc(Cl)cc21 0.984
C#CC(C)N(C)C(=O)Nc1ccc(Cl)cc1 (centres undefined) 0.992
CC(C)N(C(=O)C(=O)O)c1ccccc1 1.02
COCCN(C(=O)CO)c1c(C)cccc1C(=O)O 1.01
CCCCOCCOC(=O)COc1nc(Cl)c(Cl)cc1Cl 0.995
COC(=O)c1csc(C)c1S(=O)(=O)NC(=O)n1nc(OC)n(C)c1=O 0.974
CC(=O)CC(c1ccccc1)c1c(O)c2ccccc2oc1=O (centres undefined) 0.952
CCCCCCCCOC(=O)COc1cc(Cl)c(Cl)cc1Cl 0.953
O=C(O)COc1ccc(Cl)cc1CO 0.945
Cl.NCCO/C=C/[C@H](N)C(=O)O 0.975
O=C(O)Cc1c[nH]c2ccccc12 1.1
COc1cc(Cl)ccc1Oc1ccc(Cl)cc1Cl 0.991
O=C(O)Cc1c(Cl)ccc(Cl)c1Cl 0.979
CCCNCCOc1c(Cl)cc(Cl)cc1Cl 0.946
S=C([S-])NCCNC(=S)[S-].[Mn+2] 0.96
O=C(O)c1ccc(Cl)cc1Cl 0.997
CCC/C(=N\OCC)C1=C(O)CC(C2CCCSC2)CC1=O (centres undefined) 0.937
COc1ccccc1C(=O)NS(=O)(=O)c1ccc(C(=O)NC2CC2)cc1 0.978
O.O.O=[N+]([O-])c1ccc([O-])cc1.[Na+] 0.999
CC(C)COC(=O)COc1cc(Cl)c(Cl)cc1Cl 1.01
C=CCc1ccc(O)c(OC)c1 0.937
CC(C)N(C(=O)CS(=O)(=O)[O-])c1ccccc1.[Na+] 1.02
Nc1ccc(S(=O)(=O)Nc2nccs2)cc1 0.993
C=CCO/N=C(\CCC)C1=C([O-])CC(C)(C)C(C(=O)OC)C1=O.[Na+] (centres undefined) 0.982
FC(F)(F)c1cccc(C(c2ccccc2)(c2ccccc2)n2cncn2)c1 0.911
CC(C)N(C(=O)CS(=O)(=O)[O-])c1ccc(F)cc1.[Na+] 1.03
CCNc1nc(N)nc(Cl)n1 1.01
COC(=O)c1cccc(C)c1S(=O)(=O)NC(=O)Nc1nc(OCC(F)(F)F)nc(N(C)C)n1 0.984
CC(=O)Nc1cc(NS(=O)(=O)C(F)(F)F)c(C)cc1C 1.02
CC(C)(SC(=O)N1CCCCC1)c1ccccc1 1.05
